Assay results published in PubChem BioAssay (EPA / NIEHS).
“And” between values parts separate entries of the source, which are not always exact repeats. Equal values may be shown once. The source holds several records for some structures; these can differ, active in one and inactive in another. The source made the active and inactive calls. How the source made its calls: active means hit-call score of the fitted dose curve at least 0.9, where 1 is the maximum; inactive means score below 0.9.

What was measured:
[1] = read-out: Matrix Metallopeptidase 1 (MMP1), MMP1 (gene 4312); assay: BSK_BE3C_MMP1: BioMAP Diversity Plus: BE3C Assay for Matrix Metallopeptidase 1 (MMP1) Biomarker Activity (AID 2283024); conditions: primary human bronchial epithelial cells; actives raise or lower the signal
In short: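 Human primary bronchial epithelial cells (BE3C system) dosed for 24 h; MMP-1 quantified by ELISA. Bidirectional fit against DMSO; cytotoxicity tracked in parallel cultures by SRB total-protein staining.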

[2] = read-out: Pselectin, SELP (gene 6403); assay: BSK_4H_Pselectin: BioMAP Diversity Plus: 4H Assay for Pselectin Biomarker Activity (AID 2283026); conditions: primary human endothelial cells (HUVEC); actives raise or lower the signal
In short: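 Primary human umbilical vein endothelial cells were treated 24 h, and cell-surface P-selectin was then quantified by ELISA. Bidirectional fit versus DMSO; cytotoxicity checked in parallel cultures by SRB total-protein staining.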

[3] = BSK_4H_SRB: Viability Assessment in the BioMAP Diversity Plus: 4H Assay (AID 2283027); conditions: primary human endothelial cells (HUVEC);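 further: cells exposed to compound for 24 h before staining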;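 on AC50: curves fitted both ways versus DMSO so AC50 may be loss or gain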
In short: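 Human umbilical vein endothelial cells were dosed with chemical and, after 24 h, fixed with 10% TCA, stained with 0.1% sulforhodamine B, and read at 560 nm to give total protein as a cytotoxicity measure. Bidirectional fitting relative to DMSO control.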

[4] = BSK_BE3C_SRB: Viability Assessment in the BioMAP Diversity Plus: BE3C Assay (AID 2283028); conditions: primary human bronchial epithelial cells;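 on AC50: fitted both ways so AC50 may mark signal gain or loss versus DMSO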
In short: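 Human primary bronchial epithelial cells were exposed to test chemicals for 24 h. Total protein in parallel cultures was then measured by staining with 0.1% sulforhodamine B after 10% TCA fixation, with absorbance read at 560 nm. Activity was fitted bidirectionally against DMSO.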

[5] = read-out: Urokinase-type plasminogen activator receptor (uPAR), PLAUR (gene 5329); assay: BSK_4H_uPAR: BioMAP Diversity Plus: 4H Assay for Urokinase-type plasminogen activator receptor (uPAR) Biomarker Activity (AID 2283030); conditions: primary human endothelial cells (HUVEC); actives raise or lower the signal
In short: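 Primary human umbilical vein endothelial cells were exposed to chemical for 24 h before cell-surface uPAR was quantified by ELISA. Activity was fitted bidirectionally against the DMSO negative control baseline.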

[6] = read-out: Vascular endothelial growth factor receptor 2 (Homo sapiens) (UniProt P35968); assay: BSK_4H_VEGFRII: BioMAP Diversity Plus: 4H Assay for Vascular endothelial growth factor receptor 2 (VEGFR2) Biomarker Activity (AID 2283031); conditions: primary human endothelial cells (HUVEC); actives raise or lower the signal;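 on AC50: cell-surface VEGFR2 protein level quantified by ELISA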
In short: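 Primary human umbilical vein endothelial cells in the BioMAP 4H system were dosed with test chemical, and 24 h later VEGFRII was measured by ELISA. Activity was fitted bidirectionally against DMSO as negative control and baseline.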

[7] = read-out: Human Leukocyte Antigen - DR isotype (HLADR), HLA-DRA (gene 3122); assay: BSK_BE3C_HLADR: BioMAP Diversity Plus: BE3C Assay for Human Leukocyte Antigen - DR isotype (HLADR) Biomarker Activity (AID 2283032); conditions: primary human bronchial epithelial cells; actives raise or lower the signal
In short: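 Human primary bronchial epithelial cells (BE3C system) exposed to compound for 24 hours; cell-surface HLA-DR measured by ELISA, fitted bidirectionally relative to DMSO. Total protein by SRB in parallel cultures tracked cytotoxicity.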

[8] = read-out: Thrombomodulin, THBD (gene 7056); assay: BSK_3C_Thrombomodulin: BioMAP Diversity Plus: 3C Assay for Thrombomodulin Biomarker Activity (AID 2283029); conditions: primary human endothelial cells (HUVEC); actives raise or lower the signal
In short: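 Human umbilical vein endothelial cells were exposed to chemicals for 24 h; cell-surface thrombomodulin quantified by ELISA, with bidirectional fitting against DMSO baseline.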

[9] = BSK_3C_Vis: BioMAP Diversity Plus: 3C Assay for Morphology Visualization (AID 2283025); conditions: primary human endothelial cells (HUVEC);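 further: fitted both ways so gain or loss versus DMSO counts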;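 on AC50: light microscopy image of cell morphology used as background control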
In short: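 Human umbilical vein endothelial cell morphology was inspected by light microscopy 24 h after chemical dosing; scored bidirectionally relative to DMSO.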

SMILES: OCC(F)(F)C(F)(F)C(F)(F)C(F)(F)C(F)(F)C(F)(F)C(F)(F)C(F)(F)C(F)(F)C(F)(F)C(F)(F)F
- outcome [1]: inactive
- AC50 [2]: 0.275 µM (active)
- outcome [2]: inactive
- outcome [3]: inactive
- outcome [4]: inactive
- outcome [5]: inactive
- outcome [6]: inactive
- AC50 [7]: 251 nM (active) and 154 nM (active)

SMILES: Oc1ccc(Cc2ccccc2O)cc1
- outcome [1]: inactive
- outcome [2]: inactive
- outcome [3]: inactive
- outcome [4]: inactive
- outcome [8]: inactive
- outcome [5]: inactive
- outcome [6]: inactive
- outcome [7]: inactive

SMILES: C[C@]12CC[C@@H]3c4ccc(O)cc4CC[C@H]3[C@@H]1C[C@@H](O)[C@@H]2O
- outcome [1]: inactive
- outcome [9]: inactive
- outcome [2]: inactive
- outcome [3]: inactive
- outcome [4]: inactive
- outcome [5]: inactive
- outcome [6]: inactive
- outcome [7]: inactive

SMILES: O=C(CCCN1CCC(O)(c2ccc(Cl)cc2)CC1)c1ccc(F)cc1
- outcome [1]: inactive
- AC50 [9]: 9.8 µM (active)
- outcome [2]: inactive
- AC50 [3]: 9.78 µM (active)
- outcome [4]: inactive
- AC50 [5]: 10.9 µM (active)
- outcome [6]: inactive
- outcome [7]: inactive

SMILES: O=C(c1ccccc1)c1ccccc1
- outcome [1]: inactive
- outcome [9]: inactive
- outcome [2]: inactive
- outcome [4]: inactive
- outcome [5]: inactive
- outcome [6]: inactive
- outcome [7]: inactive

SMILES: CCCCC(CC)C(=O)O (stereo not drawn)
- outcome [1]: inactive
- outcome [9]: inactive
- outcome [2]: inactive
- outcome [3]: inactive
- outcome [4]: inactive
- outcome [5]: inactive
- outcome [6]: inactive
- outcome [7]: inactive

SMILES: CCC(C)c1ccccc1O (stereo not drawn)
- outcome [1]: inactive
- outcome [9]: inactive
- outcome [2]: inactive
- outcome [3]: inactive
- outcome [4]: inactive
- outcome [5]: inactive
- outcome [6]: inactive
- outcome [7]: inactive

SMILES: Cc1ccc(N=Nc2c(O)ccc3ccccc23)c(C)c1
- outcome [1]: inactive
- AC50 [9]: 19.9 µM (active)
- outcome [2]: inactive
- outcome [3]: inactive
- outcome [4]: inactive
- outcome [5]: inactive
- outcome [6]: inactive
- AC50 [7]: 10 µM (active)

SMILES: COc1cc(OC)nc(NC(=O)NS(=O)(=O)Nc2ccccc2C(=O)N(C)C)n1
- outcome [1]: inactive
- outcome [9]: inactive
- outcome [2]: inactive
- outcome [3]: inactive
- outcome [4]: inactive
- outcome [5]: inactive
- outcome [6]: inactive
- outcome [7]: inactive

SMILES: CCCCCCCCCCCCOS(=O)(=O)O
- outcome [1]: inactive
- outcome [9]: inactive
- outcome [2]: inactive
- outcome [3]: inactive
- AC50 [4]: 32.6 µM (active)
- outcome [5]: inactive
- outcome [6]: inactive
- AC50 [7]: 26.2 µM (active)

SMILES: CN(C)c1ccc(C(=C2C=CC(=[N+](C)C)C=C2)c2ccccc2)cc1
- AC50 [9]: 0.00948 µM (active)
- AC50 [2]: 0.0138 µM (active)
- AC50 [3]: 0.0527 µM (active)
- AC50 [4]: 2.72 µM (active)
- AC50 [5]: 0.00549 µM (active)
- AC50 [6]: 0.0249 µM (active)
- AC50 [7]: 0.0162 µM (active)

SMILES: CCCCCCCCCCCCCCCCCC[N+](C)(C)Cc1ccccc1
- AC50 [1]: 10 µM (active)
- AC50 [9]: 0.425 µM (active)
- AC50 [2]: 0.975 µM (active)
- AC50 [3]: 2.63 µM (active)
- outcome [4]: inactive
- AC50 [5]: 0.59 µM (active)
- outcome [6]: inactive
- AC50 [7]: 2.05 µM (active)

SMILES: C=CC(C)(CCC=C(C)C)OC(C)=O (stereo not drawn)
- outcome [1]: inactive
- AC50 [9]: 37.4 µM (active)
- AC50 [2]: 31 µM (active)
- AC50 [3]: 34.2 µM (active)
- outcome [4]: inactive
- AC50 [5]: 28.9 µM (active)
- AC50 [6]: 31.5 µM (active)
- AC50 [7]: 30.2 µM (active)

SMILES: Clc1ccc(Nc2nnc(Cc3ccncc3)c3ccccc23)cc1
- outcome [1]: inactive
- outcome [9]: inactive
- outcome [2]: inactive
- outcome [3]: inactive
- outcome [4]: inactive
- outcome [5]: inactive
- outcome [6]: inactive
- outcome [7]: inactive

SMILES: CC[N+](CC)(CC)Cc1ccccc1
- outcome [1]: inactive
- outcome [9]: inactive
- outcome [2]: inactive
- outcome [3]: inactive
- outcome [4]: inactive
- outcome [5]: inactive
- outcome [6]: inactive
- outcome [7]: inactive
